Bioassay records (PubChem BioAssay)
Rango complex inh = qHTS Assay for Inhibitors of Rango (Ran-regulated importin-beta cargo) - Importin beta complex formation. 0.031% of 340,000 active. Rango CFP/YFP FRET sensor + importin beta, 45 min. Potency, µM (series often up to 92.2 µM), without a hit: at the top dose inhibition of complex formation. Importin subunit beta-1 (Homo sapiens), Q14974. AID 540263, 2011; calls by dose curve;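 note: 0% = DMSO wells and 100% = buffer wells lacking importin beta; nearly all actives have a fitted effect of over 15% in size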
Target sequence (Q14974 whole entry, looked up): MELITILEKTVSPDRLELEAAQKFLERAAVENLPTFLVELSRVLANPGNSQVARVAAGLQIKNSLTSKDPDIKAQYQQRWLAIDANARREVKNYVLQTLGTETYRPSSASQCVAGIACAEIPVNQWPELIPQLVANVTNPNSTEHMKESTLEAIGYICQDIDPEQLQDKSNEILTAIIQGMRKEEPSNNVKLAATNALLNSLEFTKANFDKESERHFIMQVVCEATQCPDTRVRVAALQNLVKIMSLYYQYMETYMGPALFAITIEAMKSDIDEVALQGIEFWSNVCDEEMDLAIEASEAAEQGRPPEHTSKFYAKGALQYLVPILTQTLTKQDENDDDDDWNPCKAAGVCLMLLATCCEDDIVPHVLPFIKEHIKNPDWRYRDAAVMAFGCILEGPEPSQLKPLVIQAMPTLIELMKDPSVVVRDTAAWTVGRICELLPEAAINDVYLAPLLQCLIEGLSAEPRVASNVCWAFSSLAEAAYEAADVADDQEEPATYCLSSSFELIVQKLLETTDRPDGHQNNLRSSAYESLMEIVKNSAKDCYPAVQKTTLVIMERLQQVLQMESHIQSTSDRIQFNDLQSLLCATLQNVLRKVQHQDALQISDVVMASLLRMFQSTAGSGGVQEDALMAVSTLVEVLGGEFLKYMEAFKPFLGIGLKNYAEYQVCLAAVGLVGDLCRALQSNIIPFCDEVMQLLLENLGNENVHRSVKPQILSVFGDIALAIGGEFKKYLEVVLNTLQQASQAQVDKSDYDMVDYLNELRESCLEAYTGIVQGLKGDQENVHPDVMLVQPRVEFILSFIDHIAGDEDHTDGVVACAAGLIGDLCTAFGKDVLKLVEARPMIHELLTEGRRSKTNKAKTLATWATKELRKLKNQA
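FRET biosensor (snurportin 1 IBB flanked by EYFP and cerulean), 50 nM, with compound 5 min, then 0.125 microM importin beta in PBS, 1 mM DTT, 0.02% Tween-20, 0.1% BSA. CFP/YFP ratio read after 45 min at room temperature; pre-read flags interference.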
Rango dissoc inh = qHTS Assay for Inhibitors of RanGTP induced Rango (Ran-regulated importin-beta cargo) - Importin beta complex dissociation; Snurportin-1 (Homo sapiens) + GTP-binding nuclear protein Ran (Homo sapiens) + Importin …; Biochemical FRET Rango-importin beta, RanGTP-induced dissociation; Potency, µM (doses to about 46.1 µM), without a hit: at the highest dose activity change, negative = inhibition; 0.071% of 340,000 active; AID 540253, 2011; calls by dose curve; note: % of control where 0% means no effect; nearly all actives have a fitted effect of over 45% in size
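Rango (0.1 uM)–importin beta (0.25 uM) complex; RanGTP-RCC1 trigger; 45 min RT; CFP/YFP FRET read.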
ASM inhibitor = Inhibitors of Secretory Acid Sphingomyelinase (S-ASM): qHTS; placental ASM, HMU-PC fluorogenic substrate, 60 min; Sphingomyelin phosphodiesterase (Homo sapiens), P17405; Potency, µM (top dose mostly 57.5 µM), for the others: top-dose activity change, negative = inhibition, usual class: inhibitors; AID 504937, 2011; 0.006% of 340,000 active
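Steps: dispense placental human ASM, pin compound, wait 10 min at room temperature, add HMU-PC0 substrate at 9 uM final, incubate 60 min at 37 °C, add stop solution raising pH to 10, read fluorescence.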
aSyn rescue = qHTS of alpha-syn Inhibitors. Yeast expressing alpha-synuclein, growth rescue, BacTiter-Glo, 24 h. Potency, µM (top dose mostly 46.1 µM), inactives show top-dose growth rescue (activation), most hits filed as activators. 0.14% of 370,000 active. AID 652106, 2013; note: % of control where 0% means no effect; nearly all actives have a fitted effect of over 65% in size
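Rescue of yeast growth: cells expressing toxic alpha-synuclein, induced in galactose at OD600 0.02, incubated with compound 24 h at 30 C. ATP luminescence quantified growth; inhibitors of toxicity appear as activators.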
Abeta rescue = qHTS for compounds that reverse cellular toxicity of Amyloid beta (A-beta) peptide in yeast: Primary Screen. AID 1347071, 2019. Potency, µM (top dose mostly 46.1 µM), hits mostly activators. 0.063% of 410,000 active. yeast expressing A-beta42, growth rescue, OD600, 48 h; response scale: 0% DMSO, 100% iron-clioquinol control; note: nearly all actives have a fitted effect of over 55% in size
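Yeast growth medium received pinned compounds, then yeast cells expressing toxic A-beta were added; plates incubated at 30 C for 48 hr. Growth read as absorbance at 600 nm, normalized to DMSO and equimolar FeCl3 plus clioquinol controls.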
TDP43 rescue = qHTS of TDP-43 Inhibitors; AID 652104, 2013; Potency, µM (series often up to 46.1 µM), for inactives: at the highest dose growth rescue (activation), hits mostly activators; TDP-43 expressing yeast growth rescue, BacTiter-Glo, 24 h; 1.8% of 410,000 active; note: % of control where 0% means no effect; nearly all actives have a fitted effect of over 50% in size
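Galactose-induced TDP-43 yeast, OD600=0.02, compound pinned; 24 hr, 30 deg C; BacTiter-Glo luminescence for growth. Inhibitors of TDP-43 toxicity read as activators.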
Active calls of the source: *; i = inactive; ? = inconclusive; · = no result shown; [ ] = another dose, or the depositor's remark. The list is not random: actives were taken first. Their share in the collection is about 2%. Unless noted, calls come from the whole dose curve; as a rule, active = well fitted curve in the direction sought with a large enough effect; inconclusive = small, poorly fitted or top-dose-only effect, or another doubt; inactive = no such curve, though single readings can be large; an effect the other way counts as inactive or inconclusive. Potency is the fitted concentration of half-maximal effect.

SMILES | Rango complex inh | Rango dissoc inh | ASM inhibitor | aSyn rescue | Abeta rescue | TDP43 rescue
O=C(O)c1ccc(C=C(c2nc3ccccc3s2)c2nc3ccccc3s2)cc1 | ? | ? | 7% | 12% | i | -16%
COC(=O)C1=NN(C(=O)c2cccc(Br)c2)C(O)(c2ccc(Cl)cc2)C1 (stereo not given) | 5% | 7% | -18% | 18µM* | i | ?
COc1ccc(-n2cc(C(=O)N(C)c3cc(C)ccc3OC)c3ccccc3c2=O)cc1 | · | · | · | · | i | ?
O=C(/C=C/c1ccc2c(c1)OCCCO2)c1ccccc1O | -1% | 13% | 0% | -37% | i | 13µM*
O=C(c1ccco1)N(Cc1ccc([N+](=O)[O-])cc1)c1ccc(Cl)cc1 | -2% | 1% | -4% | 10% | i | 22µM*
CCc1ccc(C(C)NC(=O)c2cc(C)oc2C)cc1 (stereo not given) | ? | 0% | 2% | 15% | i | 13µM*
O=C(c1ccc(O)cc1)c1ccc(Cl)cc1 | 0% | 7% | -3% | 10% | i | 11µM*
CC1CN(S(=O)(=O)c2ccc(C(=O)Nc3nnc(-c4ccc5c(c4)CCCC5)o3)cc2)CC(C)O1 (stereo not given) | -4% | -5% | 0% | 1% | i | 21%
Cc1c(C(=O)OCCOc2ccccc2)[nH]c2c1C(=O)CCC2 | 0% | -9% | -1% | -6% | ? | 22µM*
CN(C)c1cccc(-c2nnc(SCC(=O)NCc3ccco3)n2C)c1 | · | · | · | -7% | · | ·
CCOC(=O)c1cnc(-n2cc(C)cn2)nc1Nc1ccccc1OCC | 0% | 12% | -1% | -15% | i | 20µM*
Cc1nn(-c2ccccc2)c(Cl)c1CN(C(=O)CCl)c1cccc2ccccc12 | ? | 6% | 0% | 9% | i | 18µM*
CC1=C(C(=O)Nc2cccc(F)c2)C2(CCCCCC2)OC1=O | · | · | · | · | i | ?
O=C(c1ccco1)N1N=C(c2ccccc2O)CC1c1cccs1 (stereo not given) | · | · | · | 15% | i | 35µM*
O=C(NCCc1csc(-c2ccc(F)cc2)n1)c1c(F)cccc1Cl | · | · | · | · | i | 13µM*
O=c1cc(N2CCOCC2)oc2c(-c3ccccc3)cccc12 | · | · | · | 22% | · | ·
COc1ccc2c(CC(=O)Nc3nc(C)cs3)coc2c1 | 6% | 8% | -3% | -17% | i | 13µM*
CCOC(=O)N/N=C1\CCc2ccccc21 | -1% | 23% | 5% | -7% | i | -4%
Cc1ccc2nc(N3CCC(C(=O)O)CC3)nc(-c3ccccc3)c2c1 | ? | ? | 79% | 12% | i | 22µM*
O=C(Nc1ccc(-n2cnnn2)cc1)C1CCCCC1 | 0% | 4% | -6% | -3% | i | 9%
CCOC(=O)c1cccc(N2C(=O)c3ccccc3S2(=O)=O)c1 | -2% | 14% | 0% | · | i | 11µM*
Cc1cc(C(=O)N2CCN(c3ccc(F)cc3)CC2)c2c(C)nn(-c3cccc(Cl)c3C)c2n1 | · | · | · | · | i | 24%[9.22 µM]
Cc1ccc2c(c1)N(C(=O)Nc1cccc3c1CCCC3)CC(C)O2 (stereo not given) | · | · | · | · | i | -13%
CCOC(=O)c1c(C)[nH]c(C)c1S(=O)(=O)N1CCN(c2cccc(C(F)(F)F)c2)CC1 | · | · | · | · | i | -24%
COC(=O)c1ccc2nc(-c3cccc(Br)c3)c(Cc3ccccc3OC)n2c1 | · | · | · | -3% | i | ?
SMILES | Rango complex inh | Rango dissoc inh | ASM inhibitor | aSyn rescue | Abeta rescue | TDP43 rescue
CC(C)CN(C)c1ccc(/C=C2\C=Cc3ccccc32)cc1 | · | · | · | 19% | · | ·
O=C(COC(=O)c1ccc(Br)cc1)NCc1ccc(F)cc1 | 0% | 7% | -1% | -10% | i | ·
CCOc1ccc(-n2c(SCC(=O)N3CCCC3)nc3c([nH]c4ccccc43)c2=O)cc1 | · | · | · | ? | i | 20%
Cc1nnc(N2C(=O)C(O)=C(C(=O)c3ccco3)C2c2ccc(C(C)(C)C)cc2)s1 (stereo not given) | ? | 26µM* | 11% | -1% | i | 3%
Cc1ccc(Cn2c(C(CO)Nc3nc(-c4ccc(Cl)c([N+](=O)[O-])c4)cs3)nc3ccccc32)cc1 (stereo not given) | 1% | 2% | -26% | ? | i | 25µM*
c1ccc(-c2nnc(CSc3ccc4c(c3)OCCO4)o2)cc1 | -3% | 1% | -1% | 7% | i | 13µM*
Cc1ccc(N(Cc2cc3ccccc3[nH]c2=O)C(=O)c2cccc(Cl)c2)cc1 | · | · | · | · | i | 25%
Cc1c(N/N=C(\C#N)C(=O)c2ccccc2)c(=O)n(-c2ccccc2)n1C | -3% | ? | -11% | 17% | ? | -12%[0.397 µM]
COc1ccc(C2CC(O)(c3ccccc3)Oc3cc(OC)ccc32)cc1 (stereo not given) | 0% | 1% | -22% | ? | i | 20µM*
Cc1nn(C)c2c1c(C(F)(F)F)cc(=O)n2CC(=O)Nc1ccc(F)cc1F | · | · | · | · | i | 11%
CN(N=O)c1ccc2c(c1)Cc1ccccc1-2 | · | · | · | 11% | · | ·
CN(C)c1ccc(CNC(=O)c2ccc3nc(CCc4ccccc4)oc3c2)cc1 | · | · | · | · | i | 5%
Clc1ccccc1N1CCN(Cc2c[nH]c3ccccc23)CC1 | 6% | 1% | -3% | 6% | ? | 7%
Cc1ccc(Cl)cc1N1CCN(S(=O)(=O)c2ccc3c(c2)CCCN3C(=O)C2CCC2)CC1 | · | · | · | · | i | 0%
CC(Oc1cccnc1[N+](=O)[O-])C(=O)Nc1ccc(F)cc1 (stereo not given) | ? | -5% | 0% | 0% | i | ?
COc1ccc(CNC(=O)C[C@H]2C[C@H](C(=O)N(C(C)C)C(C)C)[C@@]3(C)c4[nH]c5ccc(Cl)cc5c4CCN3C2=O)cc1OC | -10% | 7% | -10% | 13% | i | 13µM*
CCOC(=O)c1ccc(NS(=O)(=O)c2ccc(Br)s2)cc1 | · | · | · | · | i | 18µM*
Cc1ccc(S(=O)(=O)N2CCOCC2)cc1C(=O)NCCN1C(=O)S/C(=C\c2ccccc2Cl)C1=O | -3% | 4% | -8% | 0% | i | 13%
CC1(C(=O)Nc2cccc3ccccc23)CCN1C(=O)Cc1ccc(Cl)cc1Cl (stereo not given) | · | · | · | ? | i | 35µM*
CCCCNc1ncnc2oc(-c3ccco3)c(-c3ccco3)c12 | · | · | · | 1% | · | ·
N=c1nc(N)nc2n1NC(c1ccc(F)cc1)=CS2 | -1% | 4% | -6% | 13µM* | i | 11µM*
